# System: PPARg:RXRa 30nM:10nM, anti-RXR (NR concentration 30 nM, RXRa partner concentration 10 nM)
# Test: PBM binding z-score (relative to random genomic background probes); higher = stronger binding; sequences stand for … in GC…GCGATTGACAGCGTAGAATGAAGG
# Outline: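 Custom Agilent 4×180K protein-binding microarrays carried double-stranded probes. Their 34-nt variable regions held direct-repeat seeds, single-nucleotide variants, half-site ablations and random human genomic background sequences. Arrays were incubated 1 h with ligand-free nuclear receptor dimers in PBS pH 7.4, 2% milk, 0.02% Triton X-100, 1 mM DTT, 0.2 mg/mL BSA and 0.4 mg/ml salmon testes DNA. Antibodies against each partner (one per run) detected binding, and scanned fluorescence was regression-normalized. Binding z-scores use random background probes as reference.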
row,Sequence,PBM binding z-score
1,AGTCAAAGTTCATCTAGGTAACGTATGATATGCT,3.52
2,CAAACTAGGTGAAGAGGTCAAAGTCCGCTTCCCG,5.27
3,CCTATTTGGTCAAGGTCACACACGCTATAGGTAC,1.55
4,AGAATGAGGTTGTACGTAGATCAGGGAAGAAAGT,0.21
5,GTACCAAGGTGAATAGGTCGTTAATGAGTAGGCG,0.588
6,CCTAGCAGGCCAATCTGGGTCACACAAGGCTTGA,0.555
7,AACTCTAGGTAAAAGTTCAGTGAATCCCGAGGAT,6.5
8,TTACCAAGGTGAAGGTCGTTGTTCCCTCTGTAGA,2.07
9,CCGACTGGTGCAGAAAGGTTACCATACCATCCGG,-0.313
10,TCTATTAGTTGATGGGCAACCGACGAGTCCGTTT,3.41
11,GCTTACGGGTCAAAGGTTATTGCATGAATAGAAT,8.78
12,TCTTGTAGATCAAAGGTTAAGAACGCCGAAGCCT,7.43
13,TCAGACAGGTGAAGGTAACTCATGTACGCAGTCG,4.07
14,GCTATTAGTAGAAAGGGCAACCGAATGATTCTCG,1.81
15,CCAGACAGGTGAAAGGTAAGTCAGTCTGGTACGC,3
16,ACTCGGAGGACAAAGGTCAGAGATACGCCAGTGA,6.73
17,AGAATGAGGTTACCAAAGATCAGGGCAACGCTTG,1.15
18,CCGACTGGGGCAAAGGTTAGCATACTCAGTACGA,9.08
19,ATCTCTAAGTAAAGATAGTTCAGTGAATGCAAAT,0.359
20,GCTATTAGTTGAAAGGGCTACCGAATGATTCTCG,0.317
21,TCTTGTCGATCAATAGAGGTTAAGAAAGTGCGCT,2.67
22,ATCTCTTGGTAAAAGTTCAGTGAATCCCGAGGAT,1.88
